Measured values reported in PubChem BioAssay AID1159580 (chemical genetic matrix, 2015).
The whole screen tested about 5,500 compounds, of which about 2,000 (36%) were called active. Another 18% or so got no clear call; they are omitted. Rule as the data show it: active = normalized growth mostly below about 0.91 (no sharp cut-off); inconclusive = no clear call, values can overlap the other calls; inactive = mostly above about 0.92. Some of the results follow.

Test: chemical genetic growth profiling, strain panel (AID 1159580);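 also: tested at 20 µM; growth read once vehicle control cultures reached saturation at 30 °C; 1 = growth at the plate median or of vehicle wells; lower values mean less growth of the strain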
Conditions: growth OD

Measured: normalized growth

CC(=O)CC1CCCCN1 (configuration not stated)
inactive: S. cerevisiae deletion strains, locus YJR075W, strain HOC1, active compounds read low 1.01 | S. cerevisiae deletion strains, locus YKL009W, strain mrt4, active compounds read low 0.996 | S. cerevisiae deletion strains, locus YKL068W, active compounds read low 1 | S. cerevisiae deletion strains, locus YKL085W, strain MDH1 (second series), active compounds read low 0.983 | S. cerevisiae deletion strains, locus YKL085W, strain MDH1, active compounds read low 0.983 | S. cerevisiae deletion strains, locus YKL160W, strain elf1, active compounds read low 1.02 | S. cerevisiae deletion strains, locus YKL190W, strain CNB1, active compounds read low 1.02 | S. cerevisiae deletion strains, locus YKR001C, strain vps1, active compounds read low 0.994 | S. cerevisiae deletion strains, locus YKR026C, strain gcn3, active compounds read low 1.02 | S. cerevisiae deletion strains, locus YKR091W, strain srl3, active compounds read low 1.02 | S. cerevisiae deletion strains, locus YLL001W, strain dnm1, active compounds read low 1.02 | S. cerevisiae deletion strains, locus YLL026W, active compounds read low 1.02 | S. cerevisiae deletion strains, locus YLL041C, strain sdh2, active compounds read low 1.01 | S. cerevisiae deletion strains, locus YLR027C, strain aat2, active compounds read low 1.03 | S. cerevisiae deletion strains, locus YLR039C, strain RIC1, active compounds read low 1.06 | S. cerevisiae deletion strains, locus YLR058C, strain SHM2, active compounds read low 1.02 | S. cerevisiae deletion strains, locus YLR102C, strain apc9, active compounds read low 0.996 | S. cerevisiae deletion strains, locus YLR113W, strain HOG1, active compounds read low 0.981 | S. cerevisiae deletion strains, locus YLR221C, strain rsa3, active compounds read low 1.03 | S. cerevisiae deletion strains, locus YLR258W, strain gsy2, active compounds read low 1.02 | S. cerevisiae deletion strains, locus YLR262C, strain YPT6 (second series), active compounds read low 1.03 | S. cerevisiae deletion strains, locus YLR262C, strain YPT6, active compounds read low 1.1 | S. cerevisiae deletion strains, locus YLR268W, strain sec22, active compounds read low 0.993 | S. cerevisiae deletion strains, locus YLR320W, strain mms22, active compounds read low 1.04 | S. cerevisiae deletion strains, locus YLR330W, strain CHS5, active compounds read low 1.01 | S. cerevisiae deletion strains, locus YLR342W, strain FKS1 (second series), active compounds read low 0.993 | S. cerevisiae deletion strains, locus YLR342W, strain FKS1, active compounds read low 1.02 | S. cerevisiae deletion strains, locus YLR357W, strain rsc2, active compounds read low 0.995 | S. cerevisiae deletion strains, locus YLR370C, strain arc18, active compounds read low 1.02 | S. cerevisiae deletion strains, locus YLR371W, strain rom2, active compounds read low 0.994 | S. cerevisiae deletion strains, locus YLR384C, strain iki3, active compounds read low 1.01 | S. cerevisiae deletion strains, locus YLR418C, strain cdc73, active compounds read low 1 | S. cerevisiae deletion strains, locus YML016C, strain PPZ1, active compounds read low 1.02 | S. cerevisiae deletion strains, locus YML032C, strain rad52, active compounds read low 0.982 | S. cerevisiae deletion strains, locus YML120C, strain ndi1, active compounds read low 1.02 | S. cerevisiae deletion strains, locus YML124C, strain tub3, active compounds read low 0.995 | S. cerevisiae deletion strains, locus YMR058W, strain fet3, active compounds read low 1.02 | S. cerevisiae deletion strains, locus YMR078C, strain ctf18, active compounds read low 0.99 | S. cerevisiae deletion strains, locus YMR125W, strain sto1, active compounds read low 1 | S. cerevisiae deletion strains, locus YMR129W, active compounds read low 1.01 | S. cerevisiae deletion strains, locus YMR205C, strain PFK2, active compounds read low 1.04 | S. cerevisiae deletion strains, locus YMR223W, strain ubp8, active compounds read low 0.997 | S. cerevisiae deletion strains, locus YMR231W, strain pep5, active compounds read low 1.01 | S. cerevisiae deletion strains, locus YMR263W, strain SAP30, active compounds read low 1.02 | S. cerevisiae deletion strains, locus YMR307W, strain GAS1, active compounds read low 1.08 | S. cerevisiae deletion strains, locus YNL067W, strain RPL9B, active compounds read low 1.02 | S. cerevisiae deletion strains, locus YNL071W, strain lat1, active compounds read low 1.02 | S. cerevisiae deletion strains, locus YNL128W, strain TEP1, active compounds read low 1.01 | S. cerevisiae deletion strains, locus YNL153C, strain GIM3, active compounds read low 1.02 | S. cerevisiae deletion strains, locus YNL183C, strain NPR1, active compounds read low 0.954 | S. cerevisiae deletion strains, locus YNL209W, strain ssb2, active compounds read low 1.02 | S. cerevisiae deletion strains, locus YNL233W, strain BNI4, active compounds read low 1.02 | S. cerevisiae deletion strains, locus YNL248C, strain rpa49, active compounds read low 1.01 | S. cerevisiae deletion strains, locus YNL250W, strain rad50, active compounds read low 0.993 | S. cerevisiae deletion strains, locus YNL271C, strain bni1, active compounds read low 0.993 | S. cerevisiae deletion strains, locus YNL298W, strain CLA4, active compounds read low 0.988 | S. cerevisiae deletion strains, locus YNL307C, strain MCK1, active compounds read low 0.995 | S. cerevisiae deletion strains, locus YNL322C, strain KRE1 (second series), active compounds read low 1.01 | S. cerevisiae deletion strains, locus YNL322C, strain KRE1, active compounds read low 1.01 | S. cerevisiae deletion strains, locus YNR049C, strain mso1, active compounds read low 1.02 | S. cerevisiae deletion strains, locus YNR052C, strain pop2, active compounds read low 0.98 | S. cerevisiae deletion strains, locus YOL006C, strain TOP1, active compounds read low 1.04 | S. cerevisiae deletion strains, locus YOL012C, strain htz1 0.894 | S. cerevisiae deletion strains, locus YOL147C, strain pex11, active compounds read low 0.993 | S. cerevisiae deletion strains, locus YOR001W, strain rrp6, active compounds read low 1 | S. cerevisiae deletion strains, locus YOR061W, strain CKA2, active compounds read low 1.01 | S. cerevisiae deletion strains, locus YOR069W, strain VPS5, active compounds read low 0.999 | S. cerevisiae deletion strains, locus YOR070C, strain gyp1, active compounds read low 1.03 | S. cerevisiae deletion strains, locus YOR080W, strain dia2, active compounds read low 1.02 | S. cerevisiae deletion strains, locus YOR083W, strain WHI5, active compounds read low 1.03 | S. cerevisiae deletion strains, locus YOR106W, strain vam3, active compounds read low 1.01 | S. cerevisiae deletion strains, locus YOR136W, strain idh2, active compounds read low 0.977 | S. cerevisiae deletion strains, locus YOR144C, strain elg1, active compounds read low 1 | S. cerevisiae deletion strains, locus YOR184W, strain ser1, active compounds read low 0.974 | S. cerevisiae deletion strains, locus YOR231W, strain MKK1, active compounds read low 0.983 | S. cerevisiae deletion strains, locus YOR265W, strain rbl2, active compounds read low 1.01 | S. cerevisiae deletion strains, locus YOR270C, strain vph1, active compounds read low 1.05 | S. cerevisiae deletion strains, locus YOR290C, strain snf2, active compounds read low 1 | S. cerevisiae deletion strains, locus YOR316C, strain cot1, active compounds read low 0.991 | S. cerevisiae deletion strains, locus YPL051W, strain arl3, active compounds read low 1.03 | S. cerevisiae deletion strains, locus YPL055C, strain LGE1, active compounds read low 1.04 | S. cerevisiae deletion strains, locus YPL078C, strain atp4, active compounds read low 1.02 | S. cerevisiae deletion strains, locus YPL106C, strain sse1, active compounds read low 1 | S. cerevisiae deletion strains, locus YPL240C, strain hsp82, active compounds read low 1.01 | S. cerevisiae deletion strains, locus YPL241C, strain CIN2, active compounds read low 0.995 | S. cerevisiae deletion strains, locus YPL256C, strain CLN2, active compounds read low 0.967 | S. cerevisiae deletion strains, locus YPR119W, strain clb2, active compounds read low 0.993 | S. cerevisiae deletion strains, locus YPR141C, strain kar3, active compounds read low 0.99 | S. cerevisiae deletion strains, locus YPR163C, strain tif3, active compounds read low 0.993 | S. cerevisiae deletion strains, locus YPR167C, strain met16, active compounds read low 0.987 | S. cerevisiae deletion strains, strain wtn01, active compounds read low 1 | S. cerevisiae strains, strain wild type, active compounds read low 1.02
